# Laboratory results published in PubChem BioAssay (EPA / NIEHS).
# Calls of active or inactive are those of the source. How the source made its calls: active means hit-call score of the fitted dose curve at least 0.9, where 1 is the maximum; inactive means score below 0.9.
# Read-out: growth arrest and DNA damage 45 (GADD45A), GADD45A (gene 1647)
# Test: LTEA_HepaRG_GADD45A: Life Technologies and Expression Analysis (LTEA) Assay for growth arrest and DNA damage 45 (GADD45A) using HepaRG (AID 2283458)
# Conditions: mRNA level, 48 h; actives raise or lower the signal
# Protocol: LTEA_HepaRG is a cell based, multiplexed-readout assay that uses HepaRG, a human liver cell line, with measurements taken at 48 hours after chemical dosing on a 96-well plate.LTEA_HepaRG_GADD45A is one of 102 assay component(s) measured in the LTEA HepaRG cell culture assay. It is a marker of Oxidative Stress.Data from the assay component LTEA_HepaRG_GADD45A was analyzed into 1 endpoint. This assay endpoint, LTEA_HepaRG_GADD45A, was analyzed with bidirectional fitting relative to DMSO as the negative control and baseline of activity. Using a type of inducible reporter, measures of mRNA induction for gain or loss-of-signal activity can be used to understand regulation of transcription factor activity. To generalize the intended target to other relatable targets, this assay endpoint is annotated to the cell cycle intended target family, where the subfamily is Oxidative Stress.
# A total of 1060 chemcials from the ToxCast library were tested in eight-point concentration-response experiments. Cell culture and cytotoxicity assays were conducted at Thermo Fisher Scientific's Custom Services facility (Madison, WI). A single lot of human HepaRG cells (Thermo Fisher Scientific, Frederick, MD) was used for the cell culture experiments. 96-well format collagen type I coated plates of human HepaRG cells were prepared using established methods. Briefly, cryopreserved HepaRG cells were thawed, plated at a density of approximately 100,000 cells/well in HepaRG Thaw, Plate, and General Purpose media (HPRG770, Thermo Fisher Scientific), and incubated for 48 hours. 0.5% DMSO was selected as vehicle control to balance the requisite need of DMSO in HepaRG cultures to maintain differentiation (for example, baseline metabolism, proportions of hepatocytes vs. cholangiocytes), while enabling further hepatic receptor pathway activation (for example, PXR and CAR) in response to chemical exposure. 48 hours after plating, the culture medium was replaced with HepaRG Serum-Free Incudtion Media. Cells were exposed to each test chemical in duplicate and maintained in CO2 incubators for another 48 hours. Chemical plates were thawed to room temperature and 200x concentrations of treatment groups were prepared. 8-point conentration-reponse curves were made with the highest exposure at 100 uM, followed by half-log dilutions, all in 0.5% DMSO. Each test plate contained variouse controls, induction positive controls (1mM phenobarbital), cytotoxicity positive controls ([…] aflatoxin B1), vehicle controls (0.5% DMSO), and total lysis controls (0.5% DMSO). Cell morphology images were taken using an Essen IncuCyte FLR automated microscope, with six 96-well plates imaged in about 24 minutes. Images were captured and exported and JPEG files. Spent culture media was transfered to black-well plates for the LDH assay, and remaining media was sorted at -80 C for later use. Cells were treated with RLT buffer and frozen until shipped for gene expression analysis. Total RNA was isolated from the cell suspension in 75 uL of Buffer RLT (Qiagen, Germantown, MD 20874) by Quintiles/Expression Analysis (Durham, NC) using a custom isolation procedure. Total RNA from each plate well was transferred to a preamplification plate. Fluidigm's 96.96 Dynamic ArrayTM (Fluidigm, Amsterdam, the Netherlands) technology was used for gene expression analyses by quantitative reverse transcription polymerase chain reaction (qRT-PCR, performed by Quintiles/Expression Analysis, Durham, NC)89. Standard TaqManTM Assays (Applied Biosystems/ThermoFisher Scientific, Foster City, CA) were used to assess the expression of 93 genes selected based on their selectivity and sensitivity to important hepatic receptors known to be modulated by environmental chemicals; importance in human hepatocyte functionality; and hepatotoxicity. […]
SMILES,outcome,AC50
CCOC(=O)C(O)(c1ccc(Cl)cc1)c1ccc(Cl)cc1,inactive,–
Nn1cnnc1,inactive,–
CCCN(CCC)N=O,inactive,–
Cc1ccccc1O,inactive,–
O=C(NC(=O)c1c(F)cccc1F)Nc1cc(Cl)c(OC(F)(F)C(F)F)c(Cl)c1,inactive,–
Cc1cc2c3c(c1)C(c1ccccc1)=N[C@@H](NC(=O)c1ccncc1)C(=O)N3CC2,inactive,–
CC(c1ccc(O)cc1)(c1ccc(O)cc1)c1ccc(O)cc1,inactive,–
CCCCCCCCOC(=O)c1ccccc1C(=O)OCCCCCCCC,inactive,–
COS(=O)(=O)OC,inactive,–
C=CC(=O)NCNC(=O)C=C,inactive,–
Cc1ccccc1[N+](=O)[O-],inactive,–
Oc1ccc(C(c2ccc(O)cc2)(C(F)(F)F)C(F)(F)F)cc1,inactive,–
Cc1cccc([N+](=O)[O-])c1,inactive,–
O=C(O)C(F)(F)C(F)(F)C(F)(F)C(F)(F)C(F)(F)F,inactive,–
CCC(C)(CC)c1cc(NC(=O)c2c(OC)cccc2OC)on1,inactive,–
C1CC2OC2CC1C1CO1 (stereo not given),inactive,–
CC(C)(c1ccccc1)c1ccc(O)cc1,inactive,–
O=C(N[C@H]1CN2CCC1CC2)c1cc2ccoc2cn1,inactive,–
CCCCCCCCCc1ccc(O)cc1,inactive,–
CC(C)(O)C(=O)Nc1ccc([N+](=O)[O-])c(C(F)(F)F)c1,inactive,–

SMILES,outcome,AC50
ClC1=C(Cl)[C@]2(Cl)[C@@H]3[C@H]4C[C@H]([C@@H]5O[C@H]45)[C@@H]3[C@@]1(Cl)C2(Cl)Cl,inactive,–
CCOCCOC(C)=O,inactive,–
CCC(=O)O[C@H]1CC[C@H]2[C@@H]3CCC4=CC(=O)CC[C@]4(C)[C@H]3CC[C@]12C,inactive,–
O=C(NC(=O)c1cc(F)c(F)cc1Cl)Nc1cc(F)ccc1N1CCC(C(=O)O)CC1,inactive,–
Oc1c(Cl)c(Cl)c(Cl)c(Cl)c1Cl,–,6 µM (active)
C[C@]12CCC(=O)C=C1CC[C@@H]1[C@@H]2CC[C@]2(C)C(=O)CC[C@@H]12,–,50 µM (active)
O=NN(c1ccccc1)c1ccccc1,–,78.8 µM (active)
Cc1ccccc1CO[C@@H]1C[C@@]2(C(C)C)CC[C@]1(C)O2,inactive,–
CCCCCCCCCC[N+](C)(C)CCCCCCCCCC,inactive,–
O=S(=O)(O)C(F)(F)C(F)(F)C(F)(F)C(F)(F)F,inactive,–
CN(C)c1nc(=O)n(C2CCCCC2)c(=O)n1C,inactive,–
CC(C)C(=O)OCC(C)(C)C(OC(=O)C(C)C)C(C)C (stereo not given),inactive,–
CN(C)CCO,inactive,–
C[C@]12CCC(=O)C=C1CC[C@@H]1[C@@H]2CC[C@@]2(C)[C@H]1CC[C@]2(C)O,–,45.8 µM (active)
CCSC(=O)N(CC)C1CCCCC1,inactive,–
ClC1=C(Cl)[C@]2(Cl)[C@@H]3[C@@H]4C[C@@H]([C@H]5O[C@@H]45)[C@@H]3[C@@]1(Cl)C2(Cl)Cl,inactive,–
Clc1ccc(Cl)cc1,inactive,–
Oc1ccc(Cl)cc1Cl,inactive,–
CO/C=C(/C(=O)OC)c1ccccc1COc1cccc(C(F)(F)F)n1,–,9.39 µM (active)
Cc1cccc(C)c1N,inactive,–
